Screening data deposited in PubChem by Broad Institute.
Most compounds without a hit are left out; they make up all but 2.1% or so of the library.
NSD2 HMT inh: NSD2 (human) methyltransferase inhibition. O96028. NSD2 peptide methylation, AlphaScreen, 120 min. inhibition, % at 12.5 µM. 310,000 compounds, 0.54% hits. AID 743445; in the data active = inhibition above about 50%
Target sequence (O96028 whole entry, looked up): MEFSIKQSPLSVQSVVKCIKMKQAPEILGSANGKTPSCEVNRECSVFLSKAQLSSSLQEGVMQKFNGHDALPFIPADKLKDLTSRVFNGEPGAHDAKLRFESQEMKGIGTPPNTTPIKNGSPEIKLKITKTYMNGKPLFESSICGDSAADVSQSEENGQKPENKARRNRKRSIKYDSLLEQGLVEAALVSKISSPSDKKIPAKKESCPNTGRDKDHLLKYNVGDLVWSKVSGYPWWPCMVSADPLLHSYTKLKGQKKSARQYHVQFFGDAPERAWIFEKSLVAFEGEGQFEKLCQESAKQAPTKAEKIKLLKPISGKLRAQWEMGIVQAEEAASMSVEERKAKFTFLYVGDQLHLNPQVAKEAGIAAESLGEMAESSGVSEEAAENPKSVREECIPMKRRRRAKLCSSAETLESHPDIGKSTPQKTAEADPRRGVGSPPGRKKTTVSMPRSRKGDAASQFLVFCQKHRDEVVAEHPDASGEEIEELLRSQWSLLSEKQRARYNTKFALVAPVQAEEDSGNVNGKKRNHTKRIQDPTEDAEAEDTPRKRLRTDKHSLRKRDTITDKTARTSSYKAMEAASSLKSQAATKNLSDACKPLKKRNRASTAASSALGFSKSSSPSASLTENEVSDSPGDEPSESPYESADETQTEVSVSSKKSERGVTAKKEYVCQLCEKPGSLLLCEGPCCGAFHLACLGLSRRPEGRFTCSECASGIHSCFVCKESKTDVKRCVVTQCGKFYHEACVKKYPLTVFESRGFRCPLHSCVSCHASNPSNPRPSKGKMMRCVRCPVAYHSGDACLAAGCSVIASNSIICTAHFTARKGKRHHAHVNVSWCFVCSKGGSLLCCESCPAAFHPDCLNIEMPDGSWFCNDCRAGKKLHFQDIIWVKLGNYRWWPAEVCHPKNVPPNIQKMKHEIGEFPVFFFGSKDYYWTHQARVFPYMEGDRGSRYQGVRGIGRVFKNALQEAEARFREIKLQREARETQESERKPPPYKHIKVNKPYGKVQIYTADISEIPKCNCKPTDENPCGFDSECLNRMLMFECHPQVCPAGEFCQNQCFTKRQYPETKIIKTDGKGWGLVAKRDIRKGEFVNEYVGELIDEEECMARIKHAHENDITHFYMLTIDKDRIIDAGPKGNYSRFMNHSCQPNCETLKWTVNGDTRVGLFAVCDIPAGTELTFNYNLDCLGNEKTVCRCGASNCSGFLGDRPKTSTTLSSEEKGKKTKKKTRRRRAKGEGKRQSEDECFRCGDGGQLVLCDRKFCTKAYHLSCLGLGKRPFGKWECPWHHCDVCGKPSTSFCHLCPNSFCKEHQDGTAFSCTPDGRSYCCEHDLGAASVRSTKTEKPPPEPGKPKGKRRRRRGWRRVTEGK
Env fusion inh: inhibitors of HIV Env-mediated cell fusion; AID 651610; HeLa-JRFL Env/CEM21 cell fusion, luciferase; inhibition, % at 12.3 µM; 360,000 compounds, 1.1% hits;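 active = mean replicate inhibition score of at least 50 and every replicate individually at or above 50; inconclusive = only one of the two criteria met; inactive = mean below 50 and not all replicates reaching 50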;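 note: 0% = plate neutral controls and 100% = maraviroc near 300 nM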
PGC1a acetyl inh: modulators of PGC1a acetylation. U2OS PGC1a acetylation, AlphaScreen anti-acetyl-lysine; with virally co-expressed GCN5 acetyltransferase. inhibition, % at 15.6 µM. 350,000 compounds, 0.17% hits. AID 651687;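 active = every replicate shows inhibition of at least 40%; inconclusive = mean inhibition at least 40% but some replicate below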;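 note: 0% = neutral control wells and 100% = positive control wells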
AF4-AF9 inh: blocks AF4 peptide binding to human AF9. 350,000 compounds, 0.47% hits. inhibition, % at 10 µM. AlphaScreen, biotin-AF4 peptide binding to FLAG-AF9. AID 651704. P42568;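 active = every replicate reaching a set inhibition limit, whatever the replicate mean, cut at about 25% in these data; inconclusive = mean inhibition reaches that limit but some replicates miss it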;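 note: 0% = plate neutral control median and 100% = total signal loss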
GSIS activator: GLuc luminescence reporter in INS-1E cells, primary screen for activators of glucose-dependent secretion of insulin | INS-1E GLuc reporter insulin secretion, 2-3 h | activation, % at 16.6 µM | 370,000 compounds, 0.61% hits;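 active = lowest replicate activation of at least 40%, so every replicate reaches that level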;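 note: 0% = median of neutral control wells and 100% = median of IBMX positive control wells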
* hit, by the source's call; u = inconclusive; x = no result shown; [ ] = dose if it differs, or a comment.

SMILES	NSD2 HMT inh	Env fusion inh	PGC1a acetyl inh	AF4-AF9 inh	GSIS activator
O=C(O)c1c(NC(=O)N2CCOCC2)sc2c1CCCC2	1	21	x	-6	62*
COc1ccc(C(=O)NCC(=O)N/N=C/c2cccnc2)cc1OC	0	3	-23	2	9
CCOC(=O)c1nc2nc(-c3cccs3)cc(C(F)(F)F)n2n1	-2	-7	-4	x	63*
CCc1c(C)c2c(C)nn(-c3ccccc3)c2oc1=O	-1	-47	-3	x	x
Cc1cc(C)c2oc(C(=O)N(Cc3ccc(F)cc3)C3CCS(=O)(=O)C3)cc(=O)c2c1 (centres undefined)	0	-3	1	1	63*
CCOC(=O)[C@]12Cc3c(cc(OC)c(OC)c3OC)[C@H]1N(C1CCCCC1)C(=O)c1cc(OC)ccc12	x	2	x	5	178*
COc1cc(C2CC(=O)Oc3c(C(CCN4CCN(c5ccccc5)CC4)c4ccc(N(C)C)cc4)c(OC)cc(OC)c32)cc(OC)c1OC (centres undefined)	x	-14	x	16	-10
N#C[C@H]1[C@@H](c2ccccc2C2=CCCCC2)[C@@H](CO)N1S(=O)(=O)c1cccc(F)c1	x	x	-11	-1	-14
COc1cc2c(cc1OC)[C@H](C)N(C(=O)NCc1ccccc1)CC2	-2	-5	1	1	54*
C/C=C/c1ccc(OCCCN2C(=O)NC(C)(C)C2=O)c(OC)c1	0	-16	10	x	27
CC(=O)c1ccc(N2CCN(C(=O)c3ccco3)C(C)C2)c(F)c1 (centres undefined)	0	-25	4	x	x
CC(=O)N1CCN(c2ccc(NC(=O)COc3ccc(Cl)cc3Cl)cc2)CC1	-2	53*	3	x	x
Cn1c(=O)c2ncn(CC(=O)NC3CCCCCC3)c2n(C)c1=O	1	x	17	x	-7
CN1OC[C@@H]2CN(S(=O)(=O)c3ccccc3)[C@H](c3ccc(N4CCCCC4)cc3)C[C@@H]21	x	-7	4	5	19
COC(=O)C(O)(NC(=O)OCc1ccccc1)C(F)(F)F (centres undefined)	x	11	x	x	x
COc1ccc(N(CC(=O)Nc2ccc(F)cc2F)S(=O)(=O)c2c(C)nn(C)c2C)cc1	13	1	-4	1	-7
CC[N+]1(C)CCC(=C2c3ccccc3CC(=O)c3sccc32)CC1 (centres undefined)	8	-16	10	x	x
O=[N+]([O-])c1ccc(N2CCN(C(=S)NCc3ccc(Cl)cc3)CC2)cc1	-2	22	-81	34*	x
Cc1ccccc1OCc1n(CC(=O)OC2CC(C)CCC2C(C)C)c2ccccc2[n+]1C (centres undefined)	29	71*	12	23	77*
O=C(Nc1cc(Cl)ccc1O)C1CC(c2c(F)cccc2Cl)=NO1 (centres undefined)	44	-5	x	-5	-13
Cc1ccc(S(=O)(=O)N[C@@H]2CC[C@H](CCNC(=O)c3ccc4c(c3)OCO4)O[C@H]2CO)cc1	x	-16[16.7 µM]	-4	-1	8
Cc1ccc(C(=O)O/N=C(\N)c2ccccn2)c(Cl)c1	-2	85*	x	-1	-14
CCOc1nc(Nc2ccccc2F)nc(OCC)n1	-3	2	x	-5	62*
C[C@H]1CCCCO[C@@H](CN(C)Cc2ccc(C(F)(F)F)cc2)[C@@H](C)CN([C@@H](C)CO)C(=O)c2cc(NC(=O)Nc3ccc4c(c3)OCO4)ccc2O1	x	86*[16.7 µM]	-3	2	1
CC1=C(C)/C(=N\OS(=O)(=O)c2ccc(C)cc2)C=CC1=O	3	-298	x	x	225*
SMILES	NSD2 HMT inh	Env fusion inh	PGC1a acetyl inh	AF4-AF9 inh	GSIS activator
CCN(CC)C(=O)CSc1nc2ccccc2c(=O)n1CC	2	x	-25	x	x
CCCCCCCCN1C(=O)[C@@H](CC(=O)N2CCCC2)C[C@@]2(C(=O)OC)C1=C[C@H](C1CCCC1)O[C@@H]2C	x	19	x	3	112*
COc1ccc(Cn2nnnc2CN(Cc2cc3ccc(C)cc3[nH]c2=O)C2CCCC2)cc1	x	x	42*	x	-27
Cc1nc(NC(=O)CSc2ccc(-c3nc4ccccc4[nH]3)cn2)sc1C	x	x	x	x	51*
CN1CCc2c(sc3c2C(=O)NC(c2ccccn2)N3)C1 (centres undefined)	x	-21	0	x	x
CC(=O)Nc1ccc(Nc2ncnc(N)c2[N+](=O)[O-])cc1	-2	26	x	50*	4
CC1=CS(=O)(=O)CC1Sc1nc(C)n[nH]1 (centres undefined)	-7	-7	x	1	13
CCN(CC(O)c1cccc(O)c1)C(=O)C12CC3CC(CC(C3)C1)C2 (centres undefined)	20	74*	-20	8	-30
Cc1ccc(S(=O)(=O)N2CCN(c3ccc(C(F)(F)F)cc3[N+](=O)[O-])CC2)cc1	-2	u	x	10	x
C/C(Cn1ncc(N2CCOCC2)c(Cl)c1=O)=N\O	0	10	2	-1	1
Cc1cc(NC(=O)/C=C/c2ccc(Cl)cc2)no1	-1	-24	x	x	50*
C=CC[C@H](CC(=O)N(CCO)Cc1ccccc1)C(=O)NC[C@H](OC(=O)[C@@H](CC=C)Cc1ccc(F)cc1)c1ccccc1	x	68*	6	1	-7
Cc1sc2ncnc(N3CCC(C(=O)Nc4cc(Cl)ccc4Cl)CC3)c2c1C	-3	13	x	-35	3
COc1ccc(OC)c(-c2cc(C(=O)Nc3c(C)nn(Cc4ccccc4)c3C)no2)c1	31	30	-2	x	-11
CN1CCN(C(=O)c2cccc(-c3cc(O)c4ncccc4c3)c2)CC1	x	-14	x	x	-8
C[C@@H]1CCCCO[C@H](CN(C)Cc2ccc3c(c2)OCO3)[C@H](C)CN([C@@H](C)CO)C(=O)c2cc(NC(=O)Nc3ccc4c(c3)OCO4)ccc2O1	x	14[16.7 µM]	-30	27*	-18
CC(C)(C)[C@H](N)C(=O)N[C@H]1CCC2C3CC=C4C[C@@H](O)CC[C@]4(C)C3CC[C@@]21C (some centres undefined)	0	-42	10	3	202*
Cc1noc(C)c1S(=O)(=O)N(C)C[C@H]1OCCCC[C@H](C)Oc2ccc(NC(=O)Nc3ccc(C(F)(F)F)cc3)cc2C(=O)N([C@@H](C)CO)C[C@@H]1C	x	66*[16.7 µM]	-7	-2	7
COc1ccccc1C(=O)NCCC(=O)N(C)CC(=O)Nc1ccc(Cl)cc1	1	-142	x	1	-6
O=C(c1cc(-c2ccccc2)nc2ccccc12)N1CCc2ccccc2C1	1	16	x	1	-16
O=C1Nc2ccccc2/C1=N\N=C\C1=C(N2CCOCC2)C(=C\c2ccccc2)/CC1	6	64*	-13	x	x
CC1(C)Cc2c(c(N3CCOCC3)nc3sc4c(NCC5CCCO5)nnnc4c23)CS1 (centres undefined)	4	14	4	26*	25
Cc1ccc(S(=O)(=O)Nc2ccccc2C(C(=O)OC(C)(C)C)C(=O)OC(C)(C)C)cc1	x	57*	x	0	-26
COc1ccc2c3c([nH]c2c1)[C@H](CO)N(C(=O)CN(C)C)CC31CCN(Cc2ccccc2Cl)CC1	x	x	-34	28*	-1
O=C1c2ccccc2NC(c2ccco2)N1O (centres undefined)	-9	x	-9	x	2
SMILES	NSD2 HMT inh	Env fusion inh	PGC1a acetyl inh	AF4-AF9 inh	GSIS activator
COc1ccc2c3c(n(C)c2c1)[C@@H](CO)NCC31CN(Cc2ccccc2F)C1	x	x	x	x	12
CS(=O)(=O)c1ccc(C(=O)OCC(=O)Nc2cccnc2Cl)cc1[N+](=O)[O-]	3	x	x	x	118*
CCCC(=O)N1CCN(c2ccc(NC(=O)c3cccs3)cc2Cl)CC1	-2	0	x	-2	11
O=C(NCc1ccccc1)C(c1ccco1)N1CCN(C(=O)C2CCCO2)CC1 (centres undefined)	x	12	x	x	-10
O=C(Cc1ccccn1)NCC[C@H]1CC[C@H](NC(=O)Nc2ccc(C(F)(F)F)cc2)[C@@H](CO)O1	x	4[16.7 µM]	-1	4	3
COc1ccc(CN(C)Cc2nc(Cc3ccccc3Cl)no2)cc1OC	x	-56	-1	-7	35
O=C(CN1CCN(Cc2ccc(F)cc2Cl)C1=O)NCCc1ccccc1	x	5	-19	-2	-6
CCOc1ncccc1C(=O)OCC(=O)c1cccs1	6	x	-14	3	50*
